Data reported in PubChem BioAssay (NCI).
About 83,000 compounds went through this panel and 20% of them were active in at least one assay; those are over-represented in the sample as a whole.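 Single-concentration screen, 48 h exposure, 96-well plates. Endpoint: percent growth. Below 10 = active.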 Values without a mark were called inactive. Activity calls are given as the source filed them.

Key:
Experiment in all cases: NCI-60 one-dose screen, 48 h (100 = growth as untreated, 0 = no growth, -100 = all killed)
Conditions in all cases: 10 µM unless noted
SR leukemia = tested on: SR leukemia
RPMI-8226 leukemia = tested on: RPMI-8226 leukemia
OVCAR-8 ovarian = tested on: OVCAR-8 ovarian
OVCAR-5 ovarian = tested on: OVCAR-5 ovarian
OVCAR-4 ovarian = tested on: OVCAR-4 ovarian
SK-OV-3 ovarian = tested on: SK-OV-3 ovarian
IGROV1 ovarian = tested on: IGROV1 ovarian
OVCAR-3 ovarian = tested on: OVCAR-3 ovarian
HS 578T breast = tested on: HS 578T breast
NCI/ADR-RES ovarian = tested on: NCI/ADR-RES ovarian

SMILES	growth (SR leukemia)	growth (RPMI-8226 leukemia)	growth (OVCAR-8 ovarian)	growth (OVCAR-5 ovarian)	growth (OVCAR-4 ovarian)	growth (SK-OV-3 ovarian)	growth (IGROV1 ovarian)	growth (OVCAR-3 ovarian)	growth (HS 578T breast)	growth (NCI/ADR-RES ovarian)
Cc1ccc(-c2nc(SCC(=O)N3CCN(c4cc5c(cc4F)c(=O)c(C(=O)O)cn5C4CC4)CC3)nc(Cl)c2C#N)cc1	103%	104%	106%	96.4%	108%	89.2%	97.4%	109%	104%	102%
COc1ccc(/C=N/NC(=O)Cn2c(-c3ccc(S(C)(=O)=O)cc3)nc3ccccc32)cc1	100%	105%	111%	99.7%	117%	117%	91.4%	103%	92.4%	104%
CCCCC#Cc1c(I)n(C2OC(CO[Si](C)(C)C(C)(C)C)C3OC(C)(C)OC32)c(=O)n(C(=O)c2ccccc2)c1=O (stereo not given)	5.85% (active)	-55.2% (active)	48.8%	87.2%	82.6%	106%	27.4%	-59.7% (active)	12%	74%
Cc1c2ncccc2nc2[nH]c3ccc(OCCN(C)C)cc3c12	12.8%	-31.6% (active)	11.5%	47.5%	27.5%	38.1%	9.29% (active)	51.4%	47.9%	24.8%
O=C(Cn1nc(-c2cccc3ccccc23)ccc1=O)NCc1cccc(Cl)c1	22.2% [50 µM]	23.7% [50 µM]	39.5% [50 µM]	67.8% [50 µM]	41.4% [50 µM]	61.5% [50 µM]	47.2% [50 µM]	38.6% [50 µM]	61.6% [50 µM]	27.1% [50 µM]
O=C(/C=C/c1ccccc1Cl)c1cccc(OCCCCOc2cccc(C(=O)/C=C/c3ccccc3Cl)c2)c1	81%	-6.16% (active)	99.9%	101%	106%	100%	92.8%	112%	106%	103%
Nc1ccc(-c2ccncc2)cc1NC(=O)N1CCCC1	91.8%	82.2%	85.3%	109%	101%	92.2%	99.4%	99.3%	93.7%	81.8%
Cc1ccc(C(=O)c2ccc(CC(=O)N/N=C/c3cccc(O)c3O)n2C)cc1	8.86% (active)	35.1%	38.6%	72.6%	29.1%	68%	51.2%	23.5%	87.4%	19.2%
CCN(CC)CCOc1ccc2ccc(=O)oc2c1	-3.51% (active)	-4.27% (active)	98.8%	96%	101%	92.9%	109%	115%	109%	101%
COc1cc(C=C2C(=O)NC(=S)NC2=O)cc(CN2CCCC2)c1O	107%	106%	108%	106%	119%	94.4%	106%	111%	106%	108%
COc1ccc(OC)c(Nc2nnc(-c3cc(OC)c(OC)c(OC)c3)o2)c1	89.6%	95.2%	104%	105%	99.3%	104%	98.5%	112%	107%	94.4%
CCN(CC)CCn1c2ccc(OC)cc2c2sc3cc(O)ccc3c(=O)c21	2.99% (active)	21.2%	30.7%	91%	50.7%	52.3%	26.3%	38.3%	60%	27.6%
CCCC(=O)NC(c1ccc2c(c1)OCO2)c1cc(Cl)c2cccnc2c1O (stereo not given)	10.9%	17.7%	10.6%	54%	19.3%	29.8%	16.2%	17.6%	44.4%	1.56% (active)
OC1(c2ccccc2)c2ccccc2N(c2ccccc2)c2ccc(Cl)cc21 (stereo not given)	-28.7% (active)	-6.58% (active)	-45% (active)	-72.3% (active)	-82.8% (active)	-89.3% (active)	-94.5% (active)	-98.1% (active)	4.35% (active)	14.8%
Clc1ccc2nn3c4ccccc4c(OCCN4CCOCC4)nc3c2c1	88.1%	91.8%	85%	93.2%	90%	94.1%	71%	97.5%	97.5%	80.4%
Cc1cc(=O)n(C(=S)Nc2ccc(Cl)cc2)c2cc(O)ccc12	108%	113%	101%	101%	92.5%	79.1%	102%	100%	109%	103%
NC(=O)c1ccccc1OCC(=O)Nc1ccc(Cl)c(Cl)c1	71.4%	66.5%	91.9%	119%	96.5%	96.9%	84.2%	95.4%	98.7%	107%
Cc1nc2sc(C(=O)Nc3ccccn3)c(N)c2cc1C(C)O (stereo not given)	15.2%	94.5%	92.5%	77.9%	81%	65.2%	70.4%	76.5%	74.7%	74.2%
COc1cc(/C=C/c2cn[nH]c2-c2ccc(C)cc2)cc(OC)c1OC	12.3%	25.8%	32.8%	85%	78.5%	16.2%	51.9%	15.5%	39.9%	16.7%
CN(C)c1ccc(C(=S)c2ccc(N(C)C)cc2)cc1	33.2%	83.1%	88.5%	94.8%	83%	82.4%	59.3%	80.7%	94.1%	28.7%
CN(C)c1ccc(/C=C2\C=C(c3nc4ccccc4s3)OC2=O)cc1	96.7%	72%	100%	96.9%	81.7%	86.8%	89.7%	102%	92.2%	98.8%
COc1ccc(C(=O)/C=C/c2ccccc2)cc1S(N)(=O)=O	13.4%	64.9%	46.2%	101%	86.1%	116%	54.3%	52.4%	74.4%	79.3%
C/C(Cc1ccc(Cl)cc1)=C(\c1ccc(OCCN2CCCCCC2)cc1)c1ccc(OC(=O)c2ccccc2)cc1	-14.3% (active)	-24.6% (active)	34.5%	68.7%	36.6%	86.9%	24.4%	59.1%	56%	47%
Cc1c(C(C)(C)O)cn2ncnc(Oc3ccc(NC(=O)Nc4ccc(Cl)c(C(F)(F)F)c4)c(F)c3)c12	8.9% (active)	49.9%	70.7%	134%	37.5%	95.6%	57.3%	47.6%	80.9%	68%
N#Cc1c(-c2ccccc2)nc2c(c(-c3ccc(Cl)cc3)nn2-c2ccccc2)c1-c1ccc([N+](=O)[O-])cc1	63.4%	101%	98.5%	99.9%	109%	102%	103%	126%	104%	101%
O=C(c1ccc(Br)cc1)C(Br)C(c1ccc(Cl)cc1)C(c1ccccc1)[N+](=O)[O-] (stereo not given)	103%	92.1%	95.3%	108%	81.4%	99.4%	108%	94.4%	87.1%	95.6%
O=C1/C(=C/c2cccc(Br)c2)COc2ccc(O)cc21	4.39% (active)	-27.3% (active)	54.1%	89.8%	83.4%	115%	78%	49.1%	60.3%	47.6%
